{"source": "PubChem BioAssay (NCI)", "note": "This is part of a sample that, as a whole, favours compounds with a hit. Of some 83,000 tested, about 20% had one in any assay.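 Plates (96-well) were seeded with cells, treated with compound at one concentration, and incubated for 48 hours before percent growth was determined.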 Values without a mark were called inactive. The source made the active and inactive calls. Rule for the calls: active = growth percent below 10; inactive = the rest.", "data": [{"tested_on": "COLO 205 colon", "assay": "NCI-60 one-dose screen, 48 h (100 = growth as untreated, 0 = no growth, -100 = all killed)", "conditions": "10 µM", "values": [{"smiles": "COCCOC(=O)NC(=O)Nc1ccc(C(=O)c2ccc(Cl)cc2)cc1", "growth": "13.4%"}, {"smiles": "Cc1cnc(C=O)c2cccc([N+](=O)[O-])c12", "growth": "106%"}, {"smiles": "COc1ccc(-c2nc(SCC(=O)c3ccc(Br)cc3)[nH]c(=O)c2C#N)cc1", "growth": "119%"}, {"smiles": "COc1cccc2c1C(=O)c1c(O)c3c(c(O)c1C2=O)C[C@@](O)(C(=O)COC(=O)c1ccccc1)C[C@@H]3OC1CC(N)C(O)C(C)O1", "note": "(stereo partly drawn)", "growth": "-90.9% (active)"}, {"smiles": "Fc1ccc2[nH]c3c(NCCCN4CCOCC4)ncnc3c2c1", "growth": "53.4%"}, {"smiles": "CC(C)c1[nH]nc2c(NCc3ccc(-c4ccccn4)cc3)nc(SCCN)nc12", "growth": "-48.2% (active)"}, {"smiles": "COc1ccc(NC(=O)CCn2cnc3c(cc(-c4ccccc4)n3-c3ccccc3)c2=O)cc1", "growth": "114%"}, {"smiles": "CNC(=O)c1cc(Oc2ccc(NC(=O)Nc3ccc(Cl)c(OC4CCCCC4)c3)c(F)c2)ccn1", "growth": "33.2%"}, {"smiles": "CCCCCCCCCCCCCCCCn1cc[n+](C)c1", "growth": "-46% (active)"}, {"smiles": "O=C1/C(=C/c2cccs2)CCC/C1=C\\c1cccs1", "growth": "117%"}, {"smiles": "COC(=O)C1(C(=O)OC)C2C(=O)C3C(C21)C3(C(=O)OC(C)(C)C)C(=O)OC(C)(C)C", "note": "(stereo not drawn)", "growth": "115%"}, {"smiles": "COc1ccc(Cn2cc3c(c2-c2ccccc2)CC(C)(C)c2cnoc2-3)cc1", "growth": "2.39% (active)"}, {"smiles": "CC(C)C[C@H](NC(=O)Cn1ccc2ccccc2c1=O)B(O)O", "growth": "62.2%"}, {"smiles": "Cc1cc(Nc2cccc(F)c2)nc(NCc2ccccc2)n1", "growth": "8.24% (active)"}, {"smiles": "O=C(/C=C/c1ccc(Cl)cc1)c1ccc(Br)cc1", "growth": "110%"}, {"smiles": "Cc1cc2cc3c(=O)[nH]c(=O)cc-3n(CC(O)C(O)C(O)CO)c2cc1C", "note": "(stereo not drawn)", "growth": "93.1%"}, {"smiles": "N#Cc1cnc2ccc(NCc3cnc[nH]3)cc2c1Nc1ccc(F)c(Cl)c1", "growth": "96.9%"}, {"smiles": "Cn1c(=O)c2[nH]c(C(O)c3ccc(Cl)cc3)nc2n(C)c1=O", "note": "(stereo not drawn)", "growth": "102%"}, {"smiles": "Cc1ccc(S(=O)(=O)Nc2cccc3[nH]c(C(F)(F)F)nc23)cc1", "growth": "-21.6% (active)"}, {"smiles": "CCCCCCCOc1cccc(/C=C2/C(=O)N=C3SCCCN32)c1", "growth": "81.2%"}, {"smiles": "Cc1ccc(C)c(S(=O)(=O)NC2c3ccccc3Oc3ccccc32)c1", "growth": "99.2%"}, {"smiles": "Nc1nc2c(nnn2C2CC(O)C(CO)O2)c(=O)[nH]1", "note": "(stereo not drawn)", "growth": "11.9%"}, {"smiles": "Cc1nc2cc(-n3c(-c4ccc(F)cc4)nc4ccccc4c3=O)ccc2n1Cc1ccccc1", "growth": "4.23% (active)"}, {"smiles": "CCN(CCCNC(=O)Cc1cc(=O)oc2cc(N(C)C)ccc12)CCNc1ccnc2cc(Cl)ccc12", "growth": "68.1%"}, {"smiles": "COc1cc(-c2nc3ccccc3[nH]2)ccc1OCC(=O)N=Nc1c(O)[nH]c2ccccc12", "growth": "74.6%"}, {"smiles": "O=C(OCc1ncc(-c2ccc(C(F)(F)F)cc2)c(NC2CCCCCC2)n1)c1c(F)c(F)c(F)c(F)c1F", "growth": "59.2%"}, {"smiles": "COc1cc(C2=Nc3c/c(=C\\c4c(O)[nH]c5ccc(Cl)cc45)ccc3=N2)cc(OC)c1OC", "growth": "-41.1% (active)"}, {"smiles": "COc1ccc(OC)c([N+](=O)[O-])c1C=O", "growth": "124%"}, {"smiles": "COc1ccc(-c2nnc(COc3ccc(NC(=O)Nc4cccc(C(F)(F)F)c4)cc3F)o2)cc1", "growth": "88.1%"}, {"smiles": "COc1ccc(C(=O)n2nc(CC(=O)NCc3ccccc3)nc2N)cc1", "growth": "117%"}, {"smiles": "NC1CCC(Nc2nc(NCc3ccc(-c4ccccc4O)nc3)c3ncn(C4CCCC4)c3n2)CC1", "note": "(stereo not drawn)", "growth": "-70.4% (active)"}, {"smiles": "COc1ccc(CSc2nc3cc(OC)c(OC)cc3c(=O)n2-c2ccc(OC)cc2OC)cc1", "growth": "101%"}, {"smiles": "CCCCCCN=C(N)CCCCCCCCCCC(N)=NCCCCCC", "growth": "-9.55% (active)"}, {"smiles": "O=C(COCc1c(-c2ccccc2)no[n+]1[O-])Nc1nc(-c2ccc(Cl)cc2)cs1", "growth": "113%"}, {"smiles": "O=[N+]([O-])c1ccc2c(c1)Cc1cc(I)ccc1-2", "growth": "108%"}, {"smiles": "CN(C)CCCN(Cc1ccccc1O)C(=S)Nc1ccc(Cl)cc1", "growth": "113%"}, {"smiles": "CS(=O)(=O)Nc1ccc(Nc2c3ccccc3nc3cc(Cl)ccc23)cc1", "growth": "43.1%"}, {"smiles": "COc1ccc(/C=C2\\CCC3C(CCCC34OCCO4)C2=O)cc1", "note": "(stereo not drawn)", "growth": "94.5%"}]}]}
